{
  "source": "PubChem BioAssay (NCI)",
  "note": "Several values for one entry are separate records, joined by “and”; a condition that tells them apart may be missing. Identical values can stand only once. About 83,000 compounds went through this panel and 20% of them were active in at least one assay; those are over-represented in the sample as a whole.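 Cell lines were cultured in 96-well plates, exposed to a single compound concentration, and assessed for percent growth 48 hours later.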 Values without a mark were called inactive. Activity calls are given as the source filed them. The calls were made as follows: active = growth percent below 10; inactive = the rest.",
  "data": [
    {"tested_on": "MDA-MB-468 breast", "assay": "NCI-60 one-dose screen, 48 h (100 = growth as untreated, 0 = no growth, -100 = all killed)", "settings": "10 µM unless noted", "values": [
      {"compound": "CCOc1cccc(NC2=C(Br)C(=O)C(C)=C(C)C2=O)c1", "growth": "-65.7% (active)"},
      {"compound": "Nc1ccc(Br)cc1C(F)(F)F", "growth": "110%"},
      {"compound": "CC(=O)c1cc2c(N)c(C(=O)Nc3cccc4ccncc34)sc2nc1C", "growth": "71.6%"},
      {"compound": "CCCCCCCCCCC1OC(C)CC(C)O1", "note": "(stereo not given)", "growth": "98.5%"},
      {"compound": "C#CCN(CCCOc1ccc(Cl)cc1Cl)CCCSC(=O)CCCCCN1/C(=C\\C=C2/CCCC(/C=C/C3=[N+](CCCCCC(=O)[O-])c4ccccc4C3(C)C)=C2Cl)C(C)(C)c2ccccc21", "growth": "12.8%"},
      {"compound": "CC1=CC(=C(c2ccc(N)cc2)c2ccc(N)cc2)C=CC1=N", "growth": "-13.6% (active) and -1.34% (active)"},
      {"compound": "C=C1C(=O)O[C@H]2[C@H]1CC/C(Cn1cc(CNCCc3c[nH]c4ccccc34)nn1)=C\\CC[C@@]1(C)O[C@@H]21", "growth": "37.3%"},
      {"compound": "O=c1c2cc(F)ccc2sc2c(Nc3cccnc3)nc3ccccc3c12", "growth": "76.4%"},
      {"compound": "O=C1C2=C(C(=O)c3c(O)ccc(O)c31)N(c1ccc(N3CCOCC3)nc1)Cc1ccccc1O2", "growth": "-60.8% (active)"},
      {"compound": "OC1CSSC1Cn1cnc2c(Nc3ccc(F)c(Cl)c3)ncnc21", "note": "(stereo not given)", "growth": "2.83% (active)"},
      {"compound": "CC(C)Sc1nc(Nc2ccc(S(N)(=O)=O)cc2)c(C#N)c(-c2ccc(F)cc2)n1", "growth": "92.7%"},
      {"compound": "C=CCNc1ccc2c3c(cccc13)C(=O)N(CC=C)C2=O", "growth": "60.3%"},
      {"compound": "COc1cc(Cn2c(SCC(=O)Nc3ccc(Cl)cc3)nc3ccccc3c2=O)cc(OC)c1OC", "growth": "47.1%"},
      {"compound": "CN(C)c1cccc2c(S(=O)(=O)/N=C(\\N)Nc3nc4ccccc4s3)cccc12", "growth": "-8.02% (active)"},
      {"compound": "OC(c1ccccc1)c1ccccn1", "note": "(stereo not given)", "growth": "103%"},
      {"compound": "CC(C)(C#N)N1CCN(c2ccccc2Cl)CC1", "growth": "103%"},
      {"compound": "COC(=O)c1c2c(c(C)[n+]([O-])c1C)C(=O)C(NCc1ccc(Cl)cc1)=CC2=O", "growth": "39.8%"},
      {"compound": "Nc1c(C(=O)Nc2cccc(Cl)c2)sc2nc3c(cc12)C(=O)CCC3", "growth": "-10.6% (active)"},
      {"compound": "Fc1ccc(Nc2nc3nonc3nc2Nc2ccc(F)cc2)cc1", "growth": "-4.42% (active)"},
      {"compound": "S=C(c1ccc2c(c1)OCO2)N1CCN(c2ccccc2Cl)CC1", "growth": "80.8%"},
      {"compound": "Cc1cc2ncc(-c3cc4ccccc4c(N4CCN(C)CC4)n3)nc2cc1C", "growth": "-76.6% (active)"},
      {"compound": "CCCCNCC(O)c1cc(-c2ccc(C(F)(F)F)cc2)nc(-c2ccc(C(F)(F)F)cc2)c1", "note": "(stereo not given)", "growth": "-87.9% (active)"},
      {"compound": "COc1cc2c(cc1NC(=O)C(F)(F)F)-c1ccc(NC(=O)C(F)(F)F)cc1C2", "growth": "58%"},
      {"compound": "O=C1NC(=C(Cl)Cl)/C(=N/S(=O)(=O)N2CCCCC2CC2(C(F)(F)F)N=N2)N1", "note": "(stereo not given)", "growth": "-44.8% (active)"},
      {"compound": "CN[C@@H](C)C(=O)N[C@H]1CCS[C@H]2CC(C)(C)[C@@H](C(=O)N[C@H]3c4ccccc4C[C@H]3OCC#CC#CCO[C@@H]3Cc4ccccc4[C@@H]3NC(=O)[C@H]3N4C(=O)[C@@H](NC(=O)[C@H](C)NC)CCS[C@H]4CC3(C)C)N2C1=O", "growth": "19.3%"},
      {"compound": "C[C@H](NC(=O)[C@@H]1CSSC[C@@H](NC(=O)c2nc3ccccc3cc2O)C(=O)NCC(=O)N1C)c1ccccc1", "growth": "41.4%"},
      {"compound": "CC(=O)OC[C@]12CC[C@@H](C(=O)CBr)[C@@H]1[C@H]1CC[C@@H]3[C@@]4(C)CC[C@H](OC(C)=O)C(C)(C)[C@@H]4CC[C@@]3(C)[C@]1(C)CC2", "growth": "108%"},
      {"compound": "O=C1c2ccccc2CCC12OC2c1cn(-c2ccccc2)nc1-c1ccc(Cl)cc1", "note": "(stereo not given)", "growth": "92.5%"},
      {"compound": "C=CCSSC1N=CNc2nc[nH]c21", "note": "(stereo not given)", "growth": "5.55% (active)"},
      {"compound": "Brc1ccc(-c2cc(-c3ccc4c(c3)OC=CO4)n[nH]2)s1", "growth": "-13.5% (active)"},
      {"compound": "CC(C)=C(NC(=O)c1ccccc1)C(=O)O", "growth": "88.5%"},
      {"compound": "O=C(c1ccc(Cl)cc1Cl)N1c2ccccc2Sc2ccccc21", "growth": "51.4%"},
      {"compound": "S=C1CC(=S)NC(=S)N1", "growth": "95.8%"},
      {"compound": "COc1ccc(-c2cc(-c3cccnc3)nc3sc4c(=O)n(-c5ccc(C)cc5)cnc4c23)cc1OC", "growth": "93.7%"},
      {"compound": "CN1CCN(Cc2ccc(NC(=O)c3cncc(C#Cc4ncc5cnccn45)c3)cc2C(F)(F)F)CC1", "growth": "86.7%"},
      {"compound": "Cc1ccc2[nH]c(=O)cc(-n3nncc3COc3ccc(C=O)cc3)c2c1", "growth": "114%"},
      {"compound": "Cc1ccc(NC(=O)N[C@@H](Cc2cc(F)cc(F)c2)C(=O)N[C@@H]2C(=O)N3CCC[C@H]3C(=O)N3CCOC[C@H]3C(=O)N[C@@H](C)C(=O)N3C[C@H](C)C[C@H]3C(=O)O[C@H]2C)cc1", "growth": "5.17% (active)"},
      {"compound": "Cc1csc(NC(c2ccccc2)c2c(C)nc3ccccn23)n1", "note": "(stereo not given)", "growth": "100%"},
      {"compound": "O=C(COc1cccc2cccnc12)Nc1ccc(C(=O)/C=C/c2ccc(Cl)cc2)cc1", "growth": "89.3%"},
      {"compound": "COc1ccc(C2=NN(C(C)=O)C(c3cc(OC)c(OC)c(OC)c3)C2)cc1", "note": "(stereo not given)", "growth": "108%"}
    ]}
  ]
}
